Shn3 inh set2 = reduces Shn3 3'UTR luciferase signal in osteoblasts; Clone20 osteoblast Shn3 3'UTR firefly luciferase, 24 h; inhibition, % at 12.5 µM; 360,000 compounds, 0.52% hits;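 active means mean inhibition of at least 75% with every replicate also reaching 75%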;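 further: 0% = median of neutral control wells and 100% = pilot-screen positive control compound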
HIF-2a inh = HIF-2a inhibition; 786-0 RCC cells HIF-2a reporter, luciferase luminescence, overnight; inhibition, % at 18.8 µM; 360,000 compounds, 0.72% hits;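 active means inhibition of the luminescence signal of 40% or more relative to plate controls, in a single-dose primary screen at 18.75 µM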
KKLEB tox = CF airway cell cytotoxicity counter-screen | KKLEB CF airway cells viability, ATPlite luminescence, overnight; active compounds read low; cells stimulated with P. aeruginosa culture filtrate | activity change (cytotoxicity), % at 5 µM | 360,000 compounds, 0.36% hits | AID 602141;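 active means corrected activity change at or below -50% at 5 µM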
LMP1 NFkB inh = inhibitors of Epstein-Barr LMP1-induced NF-kappaB reporter; 350,000 compounds, 0.69% hits; AID 504558; LMP1-induced NF-kappaB luciferase reporter cells, luminescence; inhibition, % at 12.5 µM; in the data active means inhibition above about 41%;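 further: 0% = neutral control wells and 100% = reference inhibitor control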
Peg3 prom inh-1 = inhibitors of Peg3 promoter; HeLa PEG-Prom luciferase reporter, luminescence, overnight; inhibition, % at 20 µM; 360,000 compounds, 1.7% hits; AID 588405;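 active means inhibition of at least 50% at 20 µM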
CF NFkB inh = blocks PAF-induced NF-kB reporter in cystic fibrosis cells; KKLEB NF-kB-GFP reporter, GFP fluorescence overnight; inhibition, % at 5 µM; 360,000 compounds, 0.86% hits; AID 588850;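 active means at least 50% inhibition at 5 µM, scaled per plate between neutral and stimulator controls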;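 further: PAF is a Pseudomonas aeruginosa culture filtrate used as stimulus; plate controls were PAF-stimulated DMSO wells for no effect and unstimulated DMSO wells for full effect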
Peg3 prom inh-2 = confirmation of Peg3 promoter inhibitors; shares compounds with Peg3 prom inh-1; HeLa PEG-Prom luciferase reporter, luminescence, overnight; inhibition, % at 20 µM; 1,300 compounds, 84% hits; AID 602417;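 active means at 20 µM dose, 40% or more inhibition averaged across four replicates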
CF NFkB inh conf = confirmation of cystic fibrosis induced NF-kB inhibitors. shares compounds with CF NFkB inh. KKLEB CF airway cells, PAF-induced NF-kB-GFP fluorescence, overnight. inhibition, % at 5 µM. 1,300 compounds, 64% hits; in the data active means inhibition above about 40%;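 further: stimulus PAF is a Pseudomonas aeruginosa filtrate and not platelet activating factor; plate controls were DMSO wells with stimulus for no effect and unstimulated DMSO wells for full effect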
Mdm2 MdmX conf = confirmation of inhibitors of human Mdm2/MdmX interaction, set 2. shares compounds with HIF-2a inh. SaOS-2 split-luciferase Mdm2/MdmX complementation, luminescence. inhibition, % at 8 µM. 740 compounds, 99% hits. AID 504601;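 active means mean inhibition of the luminescence signal across two replicates at or above 26 percent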
Target sequence (O15151 whole entry, looked up): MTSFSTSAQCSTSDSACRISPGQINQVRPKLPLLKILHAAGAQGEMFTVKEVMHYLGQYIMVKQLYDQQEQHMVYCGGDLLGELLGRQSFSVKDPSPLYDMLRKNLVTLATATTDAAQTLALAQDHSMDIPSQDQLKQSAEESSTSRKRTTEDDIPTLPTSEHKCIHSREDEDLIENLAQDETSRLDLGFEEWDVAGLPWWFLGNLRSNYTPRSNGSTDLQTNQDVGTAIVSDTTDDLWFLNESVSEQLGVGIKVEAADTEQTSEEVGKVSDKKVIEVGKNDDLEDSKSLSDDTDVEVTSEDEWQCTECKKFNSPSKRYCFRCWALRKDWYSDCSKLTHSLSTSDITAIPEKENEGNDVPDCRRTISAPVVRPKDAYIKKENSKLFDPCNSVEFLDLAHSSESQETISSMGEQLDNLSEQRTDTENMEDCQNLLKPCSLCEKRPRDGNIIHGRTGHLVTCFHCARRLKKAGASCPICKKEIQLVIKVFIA
Target sequence (Q00987 whole entry, looked up): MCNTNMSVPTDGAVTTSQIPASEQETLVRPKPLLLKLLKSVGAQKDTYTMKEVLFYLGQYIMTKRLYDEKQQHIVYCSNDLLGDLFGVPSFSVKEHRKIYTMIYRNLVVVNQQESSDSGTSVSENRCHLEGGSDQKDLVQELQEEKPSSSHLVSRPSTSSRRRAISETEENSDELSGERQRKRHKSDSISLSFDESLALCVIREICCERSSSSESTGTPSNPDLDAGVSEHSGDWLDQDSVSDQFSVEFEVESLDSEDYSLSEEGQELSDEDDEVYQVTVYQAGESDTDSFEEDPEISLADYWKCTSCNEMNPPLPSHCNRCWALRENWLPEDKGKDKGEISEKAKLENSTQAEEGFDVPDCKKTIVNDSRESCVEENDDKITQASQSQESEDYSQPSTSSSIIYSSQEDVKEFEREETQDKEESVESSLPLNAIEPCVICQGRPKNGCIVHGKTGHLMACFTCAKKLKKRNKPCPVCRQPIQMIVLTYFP
HIF-2a conf = confirmation of HIF-2a inhibitors; shares compounds with HIF-2a inh; 786-0 RCC cells, HIF-2a luciferase reporter luminescence, overnight; inhibition, % at 18.8 µM; 1,800 compounds, 56% hits; AID 651580;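 active means mean inhibition across four replicates of at least 40 percent at the single tested concentration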
HIF-1a cs = inhibits HIF-1a reporter, a counter-screen for HIF-2a inhibitors; shares compounds with HIF-2a inh; MiaPaCa-2 HIF-1a luciferase reporter, desferoxamine, overnight; 1,800 compounds, 72% hits; inhibition, % at 18.8 µM; AID 651589;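 active means mean inhibition of the reporter signal across four replicates at the single tested dose of 50% or more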
The depositor's hits bear a star; x = no result given. Hits are enriched below; roughly 2.9% of the tested compounds scored in any of these assays.

SMILES | Shn3 inh set2 | HIF-2a inh | KKLEB tox | LMP1 NFkB inh | Peg3 prom inh-1 | CF NFkB inh | Peg3 prom inh-2 | HIF-2a conf | HIF-1a cs | others
Cc1nn(-c2ccccc2Cl)c(Cl)c1/C=N/Nc1nc2ccccc2s1 | 83 | 74* | 1 | 56* | 72* | -9 | 75* | 84* | 92* | Mdm2 MdmX conf=98*
CS(=O)(=O)Nc1cccc(NC(=O)C2Cc3c(-c4ccccc4)ccnc3O2)c1 (stereo unspecified) | 69 | 47* | -1 | x | 51* | 1 | 57* | 22 | 85*
COc1cc(SC)ccc1C(=O)Nc1nc2ccccc2[nH]1 | 96* | 96* | -96* | 96* | 109* | 38 | 96* | 99* | 107*
COc1ccc(C(=O)Nc2ccc(C)cn2)c(OC)c1 | 18 | 62* | -63* | 75* | 74* | -17 | 52* | 76* | 85*
Cc1ccc(-n2nnnc2SC(C)C(=O)NCC(=O)Nc2ccc(F)c(F)c2F)c(C)c1 (stereo unspecified) | 9 | 15 | -4 | 8 | 24 | -7 | x | x | x
Cc1[nH]c(=O)[nH]c(=S)c1C(=O)Nc1ccc(Cl)c(Cl)c1 | -2 | -20 | -5 | 0 | -28 | 3 | x | x | x
Cc1ccc(NC(=O)C2CCN(c3cnccn3)CC2)cc1C | 3 | 8 | -6 | 2 | 2 | -8 | x | x | x
COc1cccc(-c2sc3ccccc3c2-c2ccc(OCCN(C)C)cc2)c1 | 13 | 79* | -39 | 89* | 94* | 49 | 99* | 19 | 107*
CS(=O)(=O)c1ccc2nc(NC(=O)CCS(=O)(=O)c3ccccc3)sc2c1 | 10 | 19 | 0 | -1 | 71* | 75* | 47* | x | x | CF NFkB inh conf=64*
Cc1ccc(-c2nnc(SCCC(=O)N3CCOCC3)o2)cc1 | -11 | -4 | 0 | 1 | -94 | -20 | x | x | x
Cc1cccc(C)c1NS(=O)(=O)c1ccc(NC(=O)c2ccc(Cl)c([N+](=O)[O-])c2)cc1 | 18 | 91* | -3 | 12 | 106* | -1 | 98* | 25 | 108* | Mdm2 MdmX conf=102*
COc1cc(/C=C/C(=O)N2CCC=CC2=O)cc(OC)c1OC | 38 | 94* | 16 | 22 | 104* | 81* | 94* | 83* | 103* | CF NFkB inh conf=33
O=C(CNC(=O)c1ccccc1)NCCCSc1ccccc1 | 8 | -2 | 0 | -11 | 4 | 13 | x | x | x
Cc1nn(C(C)(C)C)c(C)c1/C=N/OC(=O)Nc1ccc(Cl)cc1 | x | 91* | -56* | 74* | 96* | 1 | 95* | 96* | 103* | Mdm2 MdmX conf=101*
Cc1ccc2nc(NC(=O)c3ccco3)sc2c1 | 48 | 48* | -23 | 53* | 69* | -13 | 31 | 71* | 68*
Cc1ccccc1OCC(=O)OCC(=O)NCc1cccs1 | 15 | 0 | 12 | -1 | 8 | -5 | x | x | x
CCc1nc2ccccc2c(=O)n1/N=C/c1ccc(OC)cc1 | -15 | -51 | 0 | 2 | -8 | 4 | x | x | x
COc1ccc2oc(=O)cc(CN3CCN(Cc4ccc(OC)c(OC)c4OC)CC3)c2c1 | 11 | 17 | -14 | 2 | -4 | 14 | x | x | x
O=C(NNS(=O)(=O)c1ccccc1)Nc1ccc(F)cc1 | -7 | -5 | 10 | -6 | -14 | -36 | x | x | x
CCC1=C(CC2NCCc3ccccc32)CC2c3cc(OC)c(OC)cc3CCN2C1 (stereo unspecified) | 74 | 41* | -12 | -2 | 61* | 63* | 80* | 39 | 104* | CF NFkB inh conf=72*
COc1ccc(/C=N/NC(=O)c2cccc(NC(C)=O)c2)c(OC)c1 | -3 | 0 | -6 | -2 | 14 | 2 | x | x | x
CC(=O)CSc1ccc(-c2nc3cc(C)c(C)cc3[nH]2)cn1 | 69 | 67* | -17 | 72* | 84* | -6 | 71* | 85* | 100*
O=C(Nc1cccc(-c2ccc(N3CCCCC3)nn2)c1)C(F)(F)F | 82 | 74* | -43 | 55* | 77* | -2 | 75* | 88* | 73*
Cc1ccc(NS(=O)(=O)c2cc3c4c(cccc4c2)C(=O)NC3=O)cc1C | 31 | 54* | -2 | 11 | 57* | 1 | 60* | 29 | 102*
COCCN1C(=S)NC(c2cccc(C(F)(F)F)c2)C(C(=O)N2CCOCC2)=C1C (stereo unspecified) | 1 | 17 | 14 | 3 | 6 | -4 | x | x | x
SMILES | Shn3 inh set2 | HIF-2a inh | KKLEB tox | LMP1 NFkB inh | Peg3 prom inh-1 | CF NFkB inh | Peg3 prom inh-2 | HIF-2a conf | HIF-1a cs | others
CC(C)c1ccc(NC(=S)NCc2cccs2)cc1 | -50 | -152 | 7 | -40 | -308 | -12 | x | x | x
CN(C)c1ccc(C(C(=O)NCc2ccccc2)N(Cc2ccco2)C(=O)c2snc(C(N)=O)c2N)cc1 (stereo unspecified) | 14 | -1 | -42 | -7 | 61* | 99* | 45* | x | x | CF NFkB inh conf=89*
O=C1CSC(=S)N1Cc1cccnc1 | 19 | 47* | -22 | 23 | 96* | 21 | 50* | x | x | Mdm2 MdmX conf=101*
CCc1nnc(N/N=C/c2cc(Br)c(O)cc2O)n1N | -3 | 6 | 9 | 0 | -4 | -2 | x | x | x
Cn1ncc([N+](=O)[O-])c1C(=O)Nc1ccn(Cc2ccccc2F)n1 | 0 | -1 | 13 | -6 | -2 | -5 | x | x | x
Cc1ccc2nc(C)cc(Nc3ccc([N+](=O)[O-])cc3)c2c1 | 48 | 53* | -24 | -98 | 104* | -72 | 98* | 12 | 95*
COc1cc(OC)cc(C(=O)NC(=S)NNC(=O)[C@H]2C[C@@H]2c2ccccc2)c1 | 20 | 9 | -4 | 13 | 28 | 19 | x | x | x
O=P(Nc1ccccc1)(Nc1ccccc1)c1ccccc1 | -11 | 17 | 5 | 9 | -8 | 5 | x | x | x
NCCc1nnc(SCc2c(Cl)cccc2Cl)o1 | -7 | 17 | -1 | 3 | 4 | -9 | x | x | x
CC1=C(C(=O)OCc2ccc3c(c2)OCO3)C(c2ccccc2)NC(=O)N1 (stereo unspecified) | 24 | 37 | -30 | 69* | 51* | 84* | 62* | x | x | Mdm2 MdmX conf=96*
O=[N+]([O-])c1ccc(-c2nc(C(Cl)Cl)c3ccccc3n2)cc1 | 67 | -29 | -46 | 20 | 64* | 33 | 34 | x | x | Mdm2 MdmX conf=102*
COc1ccccc1-c1csc2ncnc(Sc3nnnn3C)c12 | 13 | 20 | -14 | 6 | 31 | 10 | x | x | x
O=c1cc(-c2ccc(O)c(O)c2)oc2c1ccc1ccccc12 | 2 | -32 | -15 | 3 | 17 | -108 | x | x | x
